Measured values from the supplement of paper PMC10849652.
About 7,900 targets were measured; listed, in parts, are those with a hit and a random draw of the rest. About 0.6% of all pairs of compound and target were hits.

compound: c1cn2cc(-c3ccc4cn[nH]c4c3)nc(Nc3ccc(N4CCOCC4)cc3)c2n1 [entospletinib]; assay: log2 fold change, soluble protein after heating vs DMSO (PISA); higher = thermal stabilisation; K562 cells, 10 uM, 30 min; active = over 0.2 and 3.5 SD of the protein, either way, in both replicates (recomputed)
In short: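 K562 cells (2×10^6 cells/mL) were treated with 10 μM compound for 30 min, and aliquots were heated for 3 min over 48°C-58°C. Pooled aliquots were extracted in PBS with 0.5% NP-40 at 4°C, and the supernatant after 21,000xg for 90 min was measured by TMTpro 16plex LC-MS/MS with channel sums equalised. Reported thermal stability, relative to control samples and from duplicates, is a log2 fold change.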

UniProt Q9NX18, sequence (Q9NX18 whole entry, looked up): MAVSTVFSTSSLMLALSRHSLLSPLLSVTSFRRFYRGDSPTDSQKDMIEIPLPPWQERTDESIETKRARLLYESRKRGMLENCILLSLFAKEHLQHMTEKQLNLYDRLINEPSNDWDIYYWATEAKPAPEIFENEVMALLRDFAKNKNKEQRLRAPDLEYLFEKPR
UniProt Q8WXD2, sequence (Q8WXD2 whole entry, looked up): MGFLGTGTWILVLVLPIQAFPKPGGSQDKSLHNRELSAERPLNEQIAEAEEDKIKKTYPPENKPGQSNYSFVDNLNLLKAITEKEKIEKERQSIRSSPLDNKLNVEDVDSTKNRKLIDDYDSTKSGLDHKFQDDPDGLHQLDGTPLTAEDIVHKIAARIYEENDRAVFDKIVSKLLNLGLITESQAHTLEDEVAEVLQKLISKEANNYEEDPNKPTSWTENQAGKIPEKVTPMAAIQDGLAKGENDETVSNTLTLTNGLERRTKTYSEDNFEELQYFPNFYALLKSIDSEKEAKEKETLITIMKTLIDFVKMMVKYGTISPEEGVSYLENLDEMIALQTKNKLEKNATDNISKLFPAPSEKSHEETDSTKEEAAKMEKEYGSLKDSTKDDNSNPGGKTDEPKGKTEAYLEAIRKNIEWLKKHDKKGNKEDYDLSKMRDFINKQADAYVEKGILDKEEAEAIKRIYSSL
UniProt Q6NT16, sequence (Q6NT16 whole entry, looked up): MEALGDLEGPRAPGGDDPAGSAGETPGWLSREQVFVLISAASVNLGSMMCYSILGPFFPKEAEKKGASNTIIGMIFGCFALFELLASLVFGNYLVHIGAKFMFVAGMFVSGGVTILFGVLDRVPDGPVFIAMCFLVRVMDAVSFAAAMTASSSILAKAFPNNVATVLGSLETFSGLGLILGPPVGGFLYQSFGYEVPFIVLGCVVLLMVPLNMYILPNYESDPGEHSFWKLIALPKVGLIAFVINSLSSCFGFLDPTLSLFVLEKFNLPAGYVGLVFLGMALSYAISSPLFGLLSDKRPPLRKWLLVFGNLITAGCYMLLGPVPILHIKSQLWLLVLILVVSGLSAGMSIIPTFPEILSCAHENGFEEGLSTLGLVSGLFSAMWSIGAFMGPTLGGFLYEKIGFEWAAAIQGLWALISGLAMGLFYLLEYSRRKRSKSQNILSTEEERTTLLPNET
UniProt Q9UBS8, sequence (Q9UBS8 whole entry, looked up): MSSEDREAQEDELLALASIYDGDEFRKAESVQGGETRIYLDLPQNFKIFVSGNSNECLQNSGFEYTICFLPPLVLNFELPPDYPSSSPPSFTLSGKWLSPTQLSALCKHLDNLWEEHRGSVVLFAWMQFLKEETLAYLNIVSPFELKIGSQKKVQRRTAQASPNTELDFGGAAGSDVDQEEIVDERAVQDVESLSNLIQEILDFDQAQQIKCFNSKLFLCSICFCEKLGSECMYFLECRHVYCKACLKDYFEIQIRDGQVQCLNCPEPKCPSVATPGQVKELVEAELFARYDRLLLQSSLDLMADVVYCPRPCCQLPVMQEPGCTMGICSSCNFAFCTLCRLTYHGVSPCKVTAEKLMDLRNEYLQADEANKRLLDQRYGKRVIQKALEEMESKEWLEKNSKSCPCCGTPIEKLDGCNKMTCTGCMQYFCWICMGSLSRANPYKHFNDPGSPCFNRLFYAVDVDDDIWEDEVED
UniProt Q9NR46, sequence (Q9NR46 whole entry, looked up): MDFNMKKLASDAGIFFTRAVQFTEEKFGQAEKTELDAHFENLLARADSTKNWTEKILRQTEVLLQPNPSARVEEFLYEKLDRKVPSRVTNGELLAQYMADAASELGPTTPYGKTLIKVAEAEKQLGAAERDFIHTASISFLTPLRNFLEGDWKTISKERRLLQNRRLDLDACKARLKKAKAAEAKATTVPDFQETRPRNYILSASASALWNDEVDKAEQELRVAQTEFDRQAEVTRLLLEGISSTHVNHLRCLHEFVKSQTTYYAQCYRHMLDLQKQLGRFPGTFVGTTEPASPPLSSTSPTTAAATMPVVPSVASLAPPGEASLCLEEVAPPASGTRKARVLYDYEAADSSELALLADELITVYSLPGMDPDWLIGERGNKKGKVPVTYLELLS
UniProt Q9NPQ8, sequence (Q9NPQ8 whole entry, looked up): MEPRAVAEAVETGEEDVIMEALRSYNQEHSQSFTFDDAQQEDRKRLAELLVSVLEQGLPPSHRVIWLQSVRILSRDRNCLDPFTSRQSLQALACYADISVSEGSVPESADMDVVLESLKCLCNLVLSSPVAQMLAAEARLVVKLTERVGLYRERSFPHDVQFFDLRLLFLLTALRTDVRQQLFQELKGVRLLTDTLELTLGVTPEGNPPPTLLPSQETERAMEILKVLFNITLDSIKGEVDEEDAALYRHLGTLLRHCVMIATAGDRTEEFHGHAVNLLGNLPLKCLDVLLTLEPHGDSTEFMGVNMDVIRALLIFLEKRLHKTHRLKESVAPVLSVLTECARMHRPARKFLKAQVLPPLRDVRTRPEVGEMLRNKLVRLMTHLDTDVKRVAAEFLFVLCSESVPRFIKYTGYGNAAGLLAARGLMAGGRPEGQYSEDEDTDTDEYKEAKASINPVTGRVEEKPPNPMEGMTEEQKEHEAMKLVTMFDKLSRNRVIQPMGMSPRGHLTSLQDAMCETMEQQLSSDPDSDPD
UniProt Q96DM3, sequence (Q96DM3 whole entry, looked up): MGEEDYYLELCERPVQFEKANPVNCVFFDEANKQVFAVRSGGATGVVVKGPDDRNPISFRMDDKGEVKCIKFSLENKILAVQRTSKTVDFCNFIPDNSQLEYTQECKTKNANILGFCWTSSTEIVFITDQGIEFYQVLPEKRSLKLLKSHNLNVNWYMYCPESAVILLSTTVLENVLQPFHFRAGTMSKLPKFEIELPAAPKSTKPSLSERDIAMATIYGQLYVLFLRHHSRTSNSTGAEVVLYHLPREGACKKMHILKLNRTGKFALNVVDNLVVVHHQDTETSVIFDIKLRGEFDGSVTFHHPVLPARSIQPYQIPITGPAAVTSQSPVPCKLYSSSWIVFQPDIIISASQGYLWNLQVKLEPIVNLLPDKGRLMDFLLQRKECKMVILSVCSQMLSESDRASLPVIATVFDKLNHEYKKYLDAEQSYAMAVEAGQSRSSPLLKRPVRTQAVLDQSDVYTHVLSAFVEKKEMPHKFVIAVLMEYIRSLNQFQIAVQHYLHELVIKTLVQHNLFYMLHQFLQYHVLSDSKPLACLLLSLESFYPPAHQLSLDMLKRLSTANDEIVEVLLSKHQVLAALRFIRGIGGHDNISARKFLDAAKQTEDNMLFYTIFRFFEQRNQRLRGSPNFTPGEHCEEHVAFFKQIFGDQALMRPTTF
UniProt Q53H47, sequence (Q53H47 whole entry, looked up): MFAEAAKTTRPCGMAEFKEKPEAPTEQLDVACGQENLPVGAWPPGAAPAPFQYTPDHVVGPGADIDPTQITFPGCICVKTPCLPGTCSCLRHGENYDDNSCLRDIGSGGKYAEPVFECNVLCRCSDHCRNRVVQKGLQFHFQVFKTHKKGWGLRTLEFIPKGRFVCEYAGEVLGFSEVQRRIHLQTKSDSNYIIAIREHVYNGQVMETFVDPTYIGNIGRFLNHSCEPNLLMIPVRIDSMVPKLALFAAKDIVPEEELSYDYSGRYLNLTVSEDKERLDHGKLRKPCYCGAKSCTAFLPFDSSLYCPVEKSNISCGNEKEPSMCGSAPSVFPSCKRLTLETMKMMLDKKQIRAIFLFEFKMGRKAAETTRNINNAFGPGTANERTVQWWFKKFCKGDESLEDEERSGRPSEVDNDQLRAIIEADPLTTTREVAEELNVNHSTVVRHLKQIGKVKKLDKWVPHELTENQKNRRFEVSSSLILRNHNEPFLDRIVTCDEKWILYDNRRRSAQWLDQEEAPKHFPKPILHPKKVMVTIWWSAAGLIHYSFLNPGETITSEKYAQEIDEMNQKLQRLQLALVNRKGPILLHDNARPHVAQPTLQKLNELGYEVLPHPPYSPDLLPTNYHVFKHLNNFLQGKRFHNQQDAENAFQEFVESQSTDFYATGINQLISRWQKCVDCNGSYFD
UniProt P49756, sequence (P49756 whole entry, looked up): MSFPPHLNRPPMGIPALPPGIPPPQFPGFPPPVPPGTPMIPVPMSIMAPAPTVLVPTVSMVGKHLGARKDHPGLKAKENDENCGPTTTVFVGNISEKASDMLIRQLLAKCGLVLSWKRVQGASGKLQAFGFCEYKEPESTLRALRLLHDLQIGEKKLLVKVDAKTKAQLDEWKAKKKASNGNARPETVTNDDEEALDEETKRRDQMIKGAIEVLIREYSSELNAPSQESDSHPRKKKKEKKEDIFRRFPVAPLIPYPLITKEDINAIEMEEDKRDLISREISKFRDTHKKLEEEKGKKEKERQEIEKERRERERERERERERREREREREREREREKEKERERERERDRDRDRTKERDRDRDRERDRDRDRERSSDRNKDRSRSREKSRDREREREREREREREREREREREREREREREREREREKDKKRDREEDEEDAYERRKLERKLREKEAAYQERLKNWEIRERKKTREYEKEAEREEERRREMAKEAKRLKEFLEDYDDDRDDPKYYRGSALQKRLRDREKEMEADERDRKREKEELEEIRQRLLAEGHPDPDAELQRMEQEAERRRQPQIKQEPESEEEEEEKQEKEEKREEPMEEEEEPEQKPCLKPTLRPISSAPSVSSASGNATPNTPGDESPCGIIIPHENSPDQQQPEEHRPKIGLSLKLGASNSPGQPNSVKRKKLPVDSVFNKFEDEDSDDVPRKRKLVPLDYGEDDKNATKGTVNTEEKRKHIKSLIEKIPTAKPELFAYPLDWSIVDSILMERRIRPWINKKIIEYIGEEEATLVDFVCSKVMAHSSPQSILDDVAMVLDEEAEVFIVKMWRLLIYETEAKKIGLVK
UniProt Q8IZQ5, sequence (Q8IZQ5 whole entry, looked up): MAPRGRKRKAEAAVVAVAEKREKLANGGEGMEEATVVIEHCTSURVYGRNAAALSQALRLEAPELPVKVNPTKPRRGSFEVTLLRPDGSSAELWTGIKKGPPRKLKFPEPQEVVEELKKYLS
UniProt O95059, sequence (O95059 whole entry, looked up): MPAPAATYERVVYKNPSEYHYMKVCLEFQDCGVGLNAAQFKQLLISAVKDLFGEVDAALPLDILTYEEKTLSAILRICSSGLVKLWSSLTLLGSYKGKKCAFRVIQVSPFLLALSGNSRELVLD

log2 fold change, inactive:
SCAMP2 (UniProt H3BUB6) 0.154
SELENOH (UniProt Q8IZQ5) -0.143
SCAMP2 (UniProt O15127) -0.078
RSL1D1 (UniProt O76021) 0.01
RIOK3 (UniProt O14730) -0.001
RNF2 (UniProt Q99496) -0.003
RPP14 (UniProt O95059) -0.066
RICTOR isoform 3 (UniProt Q6R327) 0.01
RAD50, A0A494C0Y7 -0.108
SDHAF2 (UniProt Q9NX18) 0.001
RARS (UniProt P54136) 0.165
RIC8A isoform 3 (UniProt Q9NPQ8) 0.095
RPS21 (UniProt P63220) -0.016
SLC18B1 (UniProt Q6NT16) 0.027
RHEB (UniProt Q15382) -0.073
RNPEP (UniProt Q9H4A4) 0.004
RAC1 (UniProt P63000) 0.026
RRAGC (UniProt Q9HB90) 0.021
RBM8A (UniProt Q9Y5S9) 0.061
RBM25 (UniProt P49756) -0.078
RPS5 (UniProt P46782) 0.037
RPS15 (UniProt P62841) 0.186
RCOR1 (UniProt Q9UKL0) 0.002
SH3GLB2 (UniProt Q9NR46) 0.034
SETD3 (UniProt Q86TU7) 0.001
RMC1 (UniProt Q96DM3) -0.03
RPS2 (UniProt P15880) 0.08
RNASET2 (UniProt O00584) 0.05
RUFY1 (UniProt Q96T51) 0.042
RNF185 (UniProt Q96GF1) 0.128
SDCBP (UniProt O00560) 0.115
RB1CC1 (UniProt Q8TDY2) -0.041
SETMAR (UniProt Q53H47) 0.075
RAB5C isoform 2 (UniProt P51148) -0.006
SCG3 (UniProt Q8WXD2) 0.091
SENP6 (UniProt Q9GZR1) -0.005
RNF14 (UniProt Q9UBS8) 0.035
